# Bioassay records from PubChem BioAssay.
# A selection: hits, their analogues and other compounds. The true share with any hit is near 3.8%.
# GCN5L2 inh – inhibitors of human GCN5L2 histone acetyltransferase | Q92830 | GCN5L2 HAT assay, ThioGlo1 CoA-SH fluorescence | Potency, µM (titrated, usually from 58.9 µM), without a hit: at the highest dose activity change, negative = inhibition, hits mostly inhibitors | 0.21% of 390,000 active; note: % is set by controls: 0 for no effect and ±100 for the full control effect
#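 GCN5L2 (20nM final) in 50mM HEPES, 0.1mM EDTA pH 7.5, 0.01% Tween-20 was preincubated 15 min at room temperature with compound, then given ThioGlo1 (50uM), H3(1-25) peptide (75uM) and acetyl-CoA (70uM); CoA-thiol fluorescence (Ex340/Em540) was read at 0 and 20 min.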
# Sfp PPTase inh – blocks B. subtilis Sfp PPTase activity | AID 1490 | Biochemical Sfp PPTase activity, qHTS | 3.5% of 310,000 active | Potency, µM, for the others: largest response in the series, negative = inhibition, hits mostly inhibitors;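 note: the enzyme is Sfp with the accession as filed and its product quenches rhodamine fluorescence; 0% = enzyme reaction without inhibitor and -100% = no enzyme wells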
#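 Compounds were incubated with enzyme (final 15 nM) for 15 min at room temperature before substrate addition started the reaction. Fluorescence at 525 nm excitation, 598 nm emission was recorded immediately and after 30 minutes.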
# TrxR1 inh – blocks rat thioredoxin reductase 1; O89049; recombinant rTrxR1, NADPH fluorescence consumption, selenite substrate; Potency, µM (titrated, usually from 114 µM), inactives show top-dose activity change, negative = inhibition, usual class: inhibitors; 1% of 390,000 active; note: % is set by controls: 0 for no effect and ±100 for the full control effect; nearly all actives have a fitted effect of over 65% in size
#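 Rat TrxR1 (90 nM in the dispensed reagent) was pre-reduced with 400 uM NADPH for 5 min at room temperature, then incubated with compound for 15 min. After 400 uM selenite was added, NADPH fluorescence (Ex 340/Em 450 nm) was followed for 8 min.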
# VDR inhibitor – vitamin D3 receptor (human) inhibition | P11473 | VDR-SRC2-3 peptide fluorescence polarization, 2 h | Potency, µM, for inactives: max response, negative = inhibition, usual class: inhibitors | 0.93% of 400,000 active; note: % is set by controls: 0 for no effect and ±100 for the full control effect
# Target sequence (P11473 whole entry, looked up): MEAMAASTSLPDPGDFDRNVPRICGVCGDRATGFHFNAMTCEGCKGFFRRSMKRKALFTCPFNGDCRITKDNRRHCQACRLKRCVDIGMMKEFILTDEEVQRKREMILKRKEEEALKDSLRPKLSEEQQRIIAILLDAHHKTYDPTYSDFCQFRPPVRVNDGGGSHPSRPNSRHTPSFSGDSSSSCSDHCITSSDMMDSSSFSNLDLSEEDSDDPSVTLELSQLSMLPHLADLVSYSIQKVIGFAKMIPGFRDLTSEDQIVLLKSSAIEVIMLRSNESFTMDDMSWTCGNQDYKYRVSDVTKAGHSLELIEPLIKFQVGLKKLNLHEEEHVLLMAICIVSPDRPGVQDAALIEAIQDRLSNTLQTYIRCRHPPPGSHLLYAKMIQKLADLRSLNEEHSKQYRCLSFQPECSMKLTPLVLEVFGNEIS
#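 Fluorescence polarization assay measuring small-molecule disruption of VDR binding to the coregulator peptide SRC2-3. Compounds were pin-transferred (23 nl) into the reagent mix and incubated 2 h at room temperature before reading.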
# TrxR1 substrate – rat thioredoxin reductase 1 substrate activity. O89049. purified TrxR1 substrate turnover, NADPH consumption readout. Potency, µM (titrated, usually from 114 µM), inactives show top-dose activity change, negative = substrate turnover. 0.01% of 390,000 active. AID 588456; note: % is set by controls: 0 for no effect and ±100 for the full control effect; nearly all actives have a fitted effect of over 50% in size
#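 Rat TrxR1, dispensed at 90 nM, was prereduced with 400 uM NADPH (final) for 5 min at ~22 deg C, then incubated with compound 15 min before 400 uM selenite. A first-read NADPH fluorescence drop versus no-compound background flagged substrates.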
# GLS inhibitor – blocks human kidney-isoform glutaminase activity. 0.21% of 410,000 active. GLS enzymatic activity, qHTS titration. O94925. AID 624170. Potency, µM (series often up to 45.5 µM), for the others: top-dose activity change, negative = inhibition, usual class: inhibitors; note: % is set by controls: 0 for no effect and ±100 for the full control effect
#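 hKGA; 45 mM KH2PO4 pH 8.2 + 0.02% Tween-20; cpd via pin tool; 1 mM Gln soln; GluOx/HRP/Amplex Red; RT 30 min; fluor. t0 & final.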
# VDR inh confirm – inhibits human vitamin D receptor, primary hit validation; shares compounds with VDR inhibitor; VDR-coactivator inhibition assay, qHTS confirmation; Potency, µM, usual class: inhibitors; 89% of 840 active
# VDR FP – blocks human VDR-coactivator binding in fluorescein assay; shares compounds with VDR inhibitor; 48% of 840 active; Potency, µM (doses to about 57.1 µM), for the others: top-dose activity change, negative = inhibition, most hits filed as inhibitors; VDR-coactivator binding, fluorescein fluorescence polarization; AID 602200
# VDR bla – confirmation of human vitamin D receptor inhibitors in reporter cells; VDR beta-lactamase reporter cells, FRET ratio; cells co-treated with VDR agonist LG190178; 23% of 840 active; shares compounds with VDR inhibitor; Potency, µM (series often up to 46.1 µM), for the others: top-dose activity change, negative = inhibition, usual class: inhibitors; note: % is set by controls: 0 for no effect and ±100 for the full control effect
# VDR cytotox – cytotoxic in counter-screen for VDR inhibitors; 18% of 840 active; AID 602204; cytotoxicity counter-screen, cell viability, qHTS; shares compounds with VDR inhibitor; Potency, µM (top dose mostly 48.3 µM), for inactives: at the highest dose activity change, negative = cytotoxicity, usual class: cytotoxic;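 note: plate controls were DMSO for no effect and high-concentration cycloheximide for full effect; nearly all actives have a fitted effect of over 75% in size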
# * hit, by the source's call; ? = inconclusive; . = no result shown; [ ] = another dose, or the depositor's remark. Calls come from the whole dose curve; as a rule, active = well fitted curve in the direction sought with a large enough effect; inconclusive = small, poorly fitted or top-dose-only effect, or another doubt; inactive = no such curve, though single readings can be large; an effect the other way counts as inactive or inconclusive. Potency is the fitted concentration of half-maximal effect.
SMILES,GCN5L2 inh,Sfp PPTase inh,TrxR1 inh,VDR inhibitor,TrxR1 substrate,GLS inhibitor,VDR inh confirm,VDR FP,VDR bla,VDR cytotox
CC1(C)CC(=O)C(C(c2ccc(Br)cc2)C2C(=O)CC(C)(C)CC2=O)C(=O)C1,-5%,3%,7.9µM*,25µM*,10%,15%,30*,18µM*,24%,9%
CC(=O)N/C(=C\c1ccccc1)C(=O)OCC(=O)N1CCCCCC1,-1%,18%,-9%,1%,-8%,2%,.,.,.,.
CC(C)CN1C(=O)/C(=C(/C#N)C(=O)NC2CCCCC2)c2ccccc21,-2%,7.1µM*,-6%,?,-1%,14%,2.8*,2.8µM*,6%,-3%
Cc1nc2c(OCc3ccc(Cl)cc3Cl)cccn2c1N(C)Cc1cccs1,.,.,.,.,.,12%,.,.,.,.
CCOC(=O)c1sc2ccccc2c1OC(=O)c1ccc(C)cc1,-5%,10%,7%[57.1 µM],-24%,-21%[57.1 µM],-16%,.,.,.,.
CC1=NOC(=O)/C1=C\c1ccc(-c2ccc(Cl)cc2Cl)o1,-17%,45µM*,?,22µM*,-9%,-2%,3.8*,2.2µM*,?,?
NC(=O)c1ccc(N=C2C(=O)Nc3ccc([N+](=O)[O-])cc32)cc1,-10%,-10%,?,?,?,0%,0.63*,0.71µM*,-16%,-21%
CC(C)(C)Cc1nnc(NC(=O)c2ccc3c(c2)OCO3)s1,-10%,-99%,17%,?,5%,?,.,.,.,.
O=c1cc(-c2ccccc2O)oc2cc(O)ccc12,-15%,-4%,.,7%,.,.,.,.,.,.
O=C(/C=C/c1ccc(F)cc1)c1cc(Br)ccc1O,-6%,-3%,9%,?,1%,-5%,.,.,.,.
O=C(CSc1nnc(-c2ccco2)n1Cc1ccco1)NCc1cccs1,-4%,11%,2%,0%,-3%,0%,.,.,.,.
O=[N+]([O-])c1ccc(S(=O)(=O)c2cccc(C(F)(F)F)c2)nc1,.,.,?,28µM*,-28%,26%,6.7*,?,16µM*,?
O=C(Nc1ccc(Br)cc1Cl)N1CCOCC1,-1%,24%,17%,12%,4%,0%,.,.,.,.
CCOCc1nnc(NC(=O)CSc2ccccc2)s1,-12%,13%,18%,6%,0%,3%,.,.,.,.
CC(C)c1nnc(NC(=O)c2nc(S(=O)(=O)Cc3ccccc3)ncc2Cl)s1,-7%,-7%,50µM*,16µM*,-2%,2%,9.5*,7.9µM*,6.5µM*,15µM*
Cc1ccccc1CS(=O)(=O)c1nnc([C@H](CC(C)C)NC(=O)OC(C)(C)C)o1,-4%,22µM*,4µM*,20µM*,9%,-1%,11*,7.1µM*,?,?
COC(=O)CSC1=NS(=O)(=O)c2ccccc21,-6%,3.5µM*,2.2µM*,32µM*,-2%,30%,8.4*,?,18%,-4%
CC1=C(C)CS(=O)N(S(=O)(=O)c2ccc(Cl)cc2)C1 (stereo not drawn),-4%,3.5µM*,10%[57.1 µM],2.8µM*,-1%[57.1 µM],24%,1.2*,?,-2%,16µM*
Cc1sc(N)nc1-c1cccs1,-2%,4%,-12%,27%,-10%,-6%,.,.,.,.
CN(C)c1ccc(/C=N\Nc2ccccn2)cc1,-7%,-6%,7%[57.1 µM],10%,-1%,?,.,.,.,.
O=C(Oc1ccc(Br)cc1C(=O)/C=C/c1ccccc1F)c1ccco1,.,.,-24%,45µM*,5%,-14%,?,7.1µM*,-9%,?
CCc1ccc(C(=O)/C=C/c2ccc([N+](=O)[O-])o2)cc1,-3%[0.501 µM],-6%,?,32µM*,-4%,1%,6.7*,?,16µM*,?
COc1ccc2[nH]cc(/C=N/NS(=O)(=O)c3ccc(C)cc3)c2c1,-1%,12%,1%,?,-11%,13%,.,.,.,.
CCc1sc(C(C2C(=O)CC(C)(C)CC2=O)C2C(=O)CC(C)(C)CC2=O)cc1[N+](=O)[O-],-3%,11µM*,1.8µM*,13µM*,-2%[57.1 µM],7.1µM*,3.4*,?,?,-13%
CCOc1ccc(NC(=O)CC2SC(=O)N(c3ccccc3)C2=O)cc1 (stereo not drawn),?,10µM*,-56%,28µM*,-16%[57.1 µM],?,?,?,29%,14%
